# PubChem BioAssay (NCATS)
# Inconclusive results are not listed. Active and inactive are the calls of the source. Calls come from the whole dose curve; as a rule, active = well fitted inhibition curve with a large enough effect; inconclusive = small, poorly fitted or top-dose-only effect; inactive = flat fitted curve, though single readings scatter.
# Test system: HEK293
# Test: Cytotoxic Profiling of Annotated Libraries Using Quantitative High-Throughput Screening (AID 1296008); note: nearly all actives have a fitted effect of over 60% in size
# Conditions: Five cell lines viability, CellTiter-Glo ATP luminescence, 48-72 h; max response: active compounds read low
# Outline: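 Compounds were pin-transferred onto cells and incubated 48 or 72 hr at 37 degree Celsius, 95% humidity. CellTiter-Glo was added, plates sat 10 min at room temperature, then ATP-coupled luminescence was imaged as the viability read-out.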
# % is set by controls: 0 for no effect and ±100 for the full control effect.
row,SMILES,max response
1,C=C1CCC2C(C)(C(=O)O)CCCC2(C)C1CC/C(C)=C\CO (centres undefined),-6.37% (inactive)
2,CN[C@H](CNC(=O)N1CCC[C@@H]([C@@H](OCCNC(=O)OC)c2cccc(Cl)c2)C1)C[C@H]1CCCOC1,0.31% (inactive)
3,COc1cc(C2Oc3c(OC)cc(/C=C/C(=O)OC4CC(O)(C(=O)O)CC(O)C4O)cc3C2CO)ccc1O (centres undefined),1.22% (inactive)
4,CC[C@@H](C)[C@H](N)C(=O)N1Cc2ccccc2C1,-17.7% (inactive)
5,CC(=O)OC1CC(C(C)(C)O)OC2CCC3(C)OC4=C(C(=O)C=C5C(C)C(OC(C)=O)C6(C)C(C)OC546)C(O)C3C12C (centres undefined),-23.5% (inactive)
6,C[C@@H]1O[C@@H](O[C@H]2[C@H](O)[C@@H](O)[C@H](OC[C@H]3O[C@@H](OC(=O)[C@]45CCC(C)(C)C[C@H]4C4=CCC6[C@@]7(C)C[C@@H](O)[C@H](O)[C@@](C)(CO)C7[C@H](O)C[C@@]6(C)[C@]4(C)CC5)[C@H](O)[C@@H](O)[C@@H]3O)O[C@@H]2CO)[C@H](O)[C@H](O)[C@H]1O (some centres undefined),-10.1% (inactive)
7,CC1=CC(=O)C2C(C)(C)CCC[C@]2(C)[C@H]1CC[C@H](C)CC(=O)O (some centres undefined),-12.7% (inactive)
8,C[C@H]1CC(=O)C2=C(C1)C(O)C(O)[C@@]1(O)[C@H]2C(=O)c2cccc(O)c2[C@@H]1O (some centres undefined),3.36% (inactive)
9,CC(=O)OC(C)(C)/C=C/C(=O)[C@](C)(O)C1[C@H](O)C[C@@]2(C)[C@@H]3CC=C4[C@@H](C[C@H](O[C@@H]5O[C@H](CO)[C@@H](O)[C@H](O)[C@H]5O)C(=O)C4(C)C)[C@]3(C)C(=O)C[C@]12C (some centres undefined),-17.8% (inactive)
